Test results from the OligoGym collection.

Each sequence was assayed against SURF1 (assay: pooled miR-30 sensor sort-seq; sequence = guide strand). Conditions: shRNA.
Note: reference of the scale not given here.

Sequence	sensor-assay potency score (higher = more potent)
TTCCTCAGAGTAACTCTGGTTT	-0.24
TCAGGATTCACTTTCTTCCTGG	0.148
TAGGAATTTCTTAAACCACAGG	-0.992
TTGTGGCAGATGCTTCTGCTGC	-1.64
TTGAAATACTGCATTATCCAGG	-0.184

What follows are sequences tested against SYBU in the same assay as above. Conditions: shRNA.

Sequence	sensor-assay potency score (higher = more potent)
TTGATTCCTTCTTATATCGAGA	-0.708
TAACAGTTTAAGAACAAACAAG	-1.43
TTGTAGGAGCCTGAGTTGCTAC	-1.24
TAAAATCAGCTTCACTACCTGG	-0.495
TTCTGCATCCACATTGGCGTAG	-0.476
TTAAATGGAAACACTAATCTTT	0.258
TCATCGAACAAATCTGTGCTGT	-0.248
TTTGATTCCTTCTTATATCGAG	0.632
TTGCATGAACTTCTGCATCCAC	0.0297
TTCGATGACCTGTTTGAGCTGT	0.425
TCACCAACCATTCCAATCGTGC	-1.21
TTCACCAACCATTCCAATCGTG	0.00982
